Shown are actives, neighbours in structure and some others; about 7.4% of the full set was active somewhere.
HEK cytotox – cytotoxic compounds in HEK 293 cells. HEK 293 viability, ATP luminescence (CellTiter-Glo), 48-72 h. AID 1345083. 6.6% of 94,000 active. Potency, µM (top dose mostly 115 µM), most hits filed as inhibitors; note: nearly all actives have a fitted effect of over 60% in size
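CellTiter-Glo luminescence (cellular ATP) was read after 48 or 72 hr of compound exposure at 37 degree Celsius. Cells were HEK 293 plated at 250 cells/well.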
3T3 cytotox – kills NIH 3T3 cells | Potency, µM (series often up to 96.7 µM), actives largely listed as inhibitors | NIH 3T3 viability, CellTiter-Glo ATP luminescence, 48-72 h | 4.3% of 94,000 active; note: nearly all actives have a fitted effect of over 55% in size
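Mouse fibroblast NIH 3T3 cells, 400 per well, received compound via pintool and were incubated for 48 or 72 hr prior to CellTiter-Glo ATP luminescence measurement.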
NPR1 antag – antagonists of human natriuretic peptide receptor Npr1. P16066. HEK293 hNpr1 GloSensor cGMP, ANP-stimulated luminescence. Potency, µM (doses to about 46.3 µM), most hits filed as inhibitors. 1.6% of 76,000 active. AID 1347048; calls by dose curve; note: nearly all actives have a fitted effect of over 60% in size
Target sequence (P16066 whole entry, looked up): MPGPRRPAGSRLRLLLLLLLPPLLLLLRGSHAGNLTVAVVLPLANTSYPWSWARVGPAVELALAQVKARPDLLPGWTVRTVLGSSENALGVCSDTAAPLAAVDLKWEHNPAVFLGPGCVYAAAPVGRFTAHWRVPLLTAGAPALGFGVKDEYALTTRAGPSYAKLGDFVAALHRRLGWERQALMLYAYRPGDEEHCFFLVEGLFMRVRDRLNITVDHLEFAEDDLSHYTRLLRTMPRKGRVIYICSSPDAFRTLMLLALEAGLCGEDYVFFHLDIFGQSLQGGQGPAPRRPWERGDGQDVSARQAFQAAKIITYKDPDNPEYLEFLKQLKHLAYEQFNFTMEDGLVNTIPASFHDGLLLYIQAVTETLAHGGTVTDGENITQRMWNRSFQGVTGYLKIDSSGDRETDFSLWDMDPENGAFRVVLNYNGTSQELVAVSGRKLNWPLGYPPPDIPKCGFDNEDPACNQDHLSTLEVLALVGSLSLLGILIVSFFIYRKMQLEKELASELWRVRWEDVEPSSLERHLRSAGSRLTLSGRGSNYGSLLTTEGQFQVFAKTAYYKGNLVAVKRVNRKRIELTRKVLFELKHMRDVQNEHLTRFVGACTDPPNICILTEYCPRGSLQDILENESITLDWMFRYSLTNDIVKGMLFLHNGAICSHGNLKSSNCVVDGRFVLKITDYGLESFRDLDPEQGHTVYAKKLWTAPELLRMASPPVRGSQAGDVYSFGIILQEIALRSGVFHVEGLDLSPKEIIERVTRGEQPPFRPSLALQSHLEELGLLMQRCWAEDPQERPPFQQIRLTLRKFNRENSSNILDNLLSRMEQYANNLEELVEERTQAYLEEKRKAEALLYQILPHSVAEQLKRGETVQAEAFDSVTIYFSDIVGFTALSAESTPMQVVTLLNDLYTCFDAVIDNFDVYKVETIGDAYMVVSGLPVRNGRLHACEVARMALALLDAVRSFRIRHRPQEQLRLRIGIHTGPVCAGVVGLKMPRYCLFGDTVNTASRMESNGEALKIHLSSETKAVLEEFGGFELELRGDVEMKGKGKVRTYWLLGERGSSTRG
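HEK293 cells stably expressing human Npr1 and cGMP GloSensor pGS-40F, loaded 2 h with 2% GloSensor reagent, given compound 30 min at room temperature. Luminescence read before and 20 min after 0.1 nM hNppA.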
FLuc inh-1 – blocks purified firefly luciferase enzyme activity; P08659; purified P. pyralis luciferase, luminescence, biochemical; Potency, µM (doses to about 115 µM), actives largely listed as inhibitors; 2.5% of 76,000 active; AID 1347043; note: nearly all actives have a fitted effect of over 65% in size
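Purified 10nM P. pyralis luciferase with 10uM D-luciferin and 10uM ATP in 50mM Tris acetate pH 7.5, 10mM Mg acetate, 0.01% Tween-20, 0.05% BSA. qHTS titration; luminescence read by CCD imager.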
SNCA expr inh – SNCA gene expression inhibition | Potency, µM (highest dose often 57.2 µM), hits mostly inhibitors | HEK-293 SNCA-luciferase knock-in, luminescence, 24 h | 0.17% of 140,000 active; note: nearly all actives have a fitted effect of over 45% in size
SNCA viab count – counter-screen for SNCA expression inhibitors: cell viability. Potency, µM (series often up to 57.1 µM), usual class: cytotoxic. 0.12% of 150,000 active. HEK-293-SNCA-luc viability, GF-AFC fluorescence, 24 h; note: nearly all actives have a fitted effect of over 30% in size
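Cytotoxicity counterscreen: after 24 h compound treatment of genome-edited SNCA-luciferase HEK-293 cells, live-cell protease substrate GF-AFC read by fluorescence after 30 min; activity scaled between DMSO (0%) and medium-only (-100%), curves Hill-fitted.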
FLuc SDR no ATP – binders stabilizing firefly luciferase, without ATP; 7.8% of 1,300 active; Potency, µM (titrated, usually from 32.7 µM), usual class: activators; AID 1963318; Purified FLuc-C-HiBiT, Nano-Glo HiBiT luminescence, no ATP; shares compounds with FLuc inh-1; note: nearly all actives have a fitted effect of over 55% in size
FLuc SDR ATP – stabilizes firefly luciferase with ATP present. shares compounds with FLuc inh-1. AID 1963319. Potency, µM (highest dose often 32.7 µM), hits mostly activators. 8.7% of 1,300 active. purified FLuc-C-HiBiT + ATP, HiBiT complementation luminescence;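 note: signal reports ligand binding via conformational change of the enzyme rather than luciferase catalysis; nearly all actives have a fitted effect of over 55% in size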
FLuc inh-2 – blocks firefly luciferase enzymatic activity; purified FLuc-C-HiBiT enzyme, luciferin luminescence; Potency, µM (series often up to 32.7 µM), actives largely listed as inhibitors; shares compounds with FLuc inh-1; 42% of 1,300 active; AID 1963320; note: nearly all actives have a fitted effect of over 70% in size
Numbers stand for hits; . = inactive; ? = inconclusive; / = no result given; [ ] = remark or other dose. Unless noted, calls come from the whole dose curve; as a rule, active = well fitted curve in the direction sought with a large enough effect; inconclusive = small, poorly fitted or top-dose-only effect, or another doubt; inactive = no such curve, though single readings can be large; an effect the other way counts as inactive or inconclusive.

SMILES	HEK cytotox	3T3 cytotox	NPR1 antag	FLuc inh-1	SNCA expr inh	SNCA viab count	FLuc SDR no ATP	FLuc SDR ATP	FLuc inh-2
COc1cc(OC)cc(C(=O)Nc2cc(-c3nc4ccccc4s3)ccc2OC)c1	/	/	/	/	.	.	.	.	.
COc1ccccc1Nc1ccnc(N2CCN(C(=O)c3ccc(C)cc3)CC2)n1	?	?	/	/	.	.	/	/	/
COc1ccc(CCC(=O)N2CCC3(CC2)CC(N(C(C)=O)C2CC2)CCO3)cc1 (stereo not given)	.	.	.	.	.	.	/	/	/
COc1ccc(-c2nc3ccc(NS(C)(=O)=O)cc3o2)cc1	/	/	/	/	.	.	.	.	?
Cn1cc(/C=C2\C(=O)Nc3cccnc32)c2ccccc21	/	/	/	/	/	/	.	.	?
CC(C)c1ccc(N2C(=S)N[C@H]3[C@@H](O)[C@H](O)C[C@@H](C(=O)N(C)Cc4ccccc4)[C@H]32)cc1	40µM	35µM	.	3.2µM	.	.	.	11µM	11µM
Cc1ccc(/C=C/c2nc3ccccc3n2S(=O)(=O)c2ccc(Br)cc2)cc1	/	/	/	/	?	.	1.8µM	?	0.62µM
Cc1ccc(-c2nc(C)c(CCNC(=O)c3cccs3)s2)cc1	/	/	/	/	.	.	.	.	?
Cc1c(-c2ccc(F)cc2)[nH]c2ccc(CNC(=O)CN3CCOC3=O)cc12	?	?	.	13µM	.	.	.	.	?
Cc1cccc(CN2CCOc3c(O)cc(-c4ccccc4C)cc3C2)n1	?	?	.	.	.	.	/	/	/
O=C(Nc1ccc(F)cc1F)c1ccc(-n2cnnc2)cc1	/	/	/	/	.	.	/	/	/
N#C/C(=C\c1ccc(-c2cc(Cl)ccc2Cl)o1)C(=O)Nc1ccccc1C(=O)O	/	/	/	/	.	.	.	.	?
Cc1ccc(-c2nc(C(=O)N3CCN(c4ccccc4)CC3)no2)cc1	?	?	.	13µM	.	.	.	.	?
Cc1ccc(N2C(=O)c3n[nH]c(C)c3C2c2ccc(Cl)cc2)cc1 (stereo not given)	/	/	/	/	.	?	.	.	?
O=C(CCc1cccnc1)N1CC(CNc2ccccc2)C2(C1)CN(c1ccccc1)C2 (stereo not given)	?	?	.	.	?	.	/	/	/
CC1=C[C@@H](CC#N)[C@H](C(C)C)C[C@H]1CC(=O)NCc1ccc(C(F)(F)F)cc1	.	.	.	.	.	.	/	/	/
O=C(c1cccs1)N1CCC2(CC1)N=C(c1ccc(Cl)cc1)NO2	.	.	?	.	.	.	/	/	/
O=C(CSc1nnc2ccccn12)Nc1cccc(-c2nc3ccccc3s2)c1	/	/	/	/	/	/	.	.	.
COc1cccc(C(=O)Nc2ccc(O)c(-c3nc4ccccc4s3)c2)c1	/	/	/	/	/	/	.	.	.
CCCCCc1nn2cc(-c3ccccc3)nc2s1	/	/	/	/	?	.	?	?	0.62µM
O=C(C1CCC1)N1c2ccccc2CC1c1noc(C2CCOCC2)n1 (stereo not given)	?	.	?	1.8µM	.	.	.	.	?
COc1ccc(OC)c(CN2CCOc3ccc(C(=O)NCc4ccc(C)cc4)cc3C2)c1	?	?	.	.	.	.	.	.	.
CC(C)(C)c1ccc(C(=O)Nc2ccc(C(O)[C@H]3COCC(=O)N3Cc3ccccc3)cc2)cc1 (stereo not given in full)	?	22µM	?	11µM	.	?	.	.	.
CCCCNS(=O)(=O)c1ccc2nc(NC(=O)c3cccnc3)sc2c1	/	/	/	/	.	.	/	/	/
COc1ccc(NC(=O)Cn2c(SCc3ccc(C)cc3)nc3cccnc32)cc1OC	/	/	/	/	.	.	1.4µM	?	0.7µM
SMILES	HEK cytotox	3T3 cytotox	NPR1 antag	FLuc inh-1	SNCA expr inh	SNCA viab count	FLuc SDR no ATP	FLuc SDR ATP	FLuc inh-2
COc1nccnc1NC1CCN(C(=O)c2cnccn2)CC1	.	.	.	.	.	.	/	/	/
O=C(Nc1ccc(O)c(-c2nc3ccccc3o2)c1)c1sc2ccccc2c1Cl	/	/	/	/	.	.	/	/	/
CN(Cc1ccsc1)C(=O)c1ccc(C#CC(C)(C)O)o1	?	.	.	.	.	.	/	/	/
O=C(O)c1ccccc1-c1nc2ccccc2s1	/	/	/	/	/	/	.	.	.
O=C(Nc1ccc2c(c1)OCCO2)N1CCC(c2nc(C3CCOCC3)no2)CC1	.	.	.	10µM	.	.	.	.	?
O=C(Nc1cnc(-c2ccc(Cl)cc2)nc1)C1CCC1	.	.	5.6µM	0.28µM	.	.	?	?	1.2µM
Cc1ccc(C2Cn3nnc(C(=O)N4CCC(C(=O)NC5CC5)CC4)c3CO2)cc1 (stereo not given)	.	.	.	10µM	.	.	.	?	?
O=C(Cc1c[nH]c2ncc(-c3cn[nH]c3)cc12)NCc1cccnc1	.	?	.	.	.	.	/	/	/
O=C(NCCC1CCCCC1)c1c[nH]c2ncccc12	71µM	?	?	5.6µM	.	.	?	.	18µM
COc1ccc(F)cc1-c1ccc(COc2ccc3c(cnn3CCC(=O)O)c2)cc1	?	.	.	22µM	.	.	.	.	?
CCOc1cc(C(=O)Nc2ccc(-c3nc4ccccc4s3)cc2Cl)cc(OCC)c1OCC	/	/	/	/	.	.	.	.	?
O=C(c1cc(F)ccc1F)N1CCC(n2cc(-c3nc(-c4ccccc4)no3)nn2)CC1	?	?	.	.	.	.	/	/	/
O=C(Nc1ccc(O)c(-c2nc3ccccc3s2)c1)c1cc2ccccc2o1	/	/	/	/	/	/	.	.	.
O=C(NCc1ccc2c(c1)OCO2)c1nc(-c2ccccc2)c2ccccn12	.	?	.	.	.	.	/	/	/
Cc1cnc(CCNS(=O)(=O)c2cccc(F)c2)n1C(C)C	.	.	.	.	.	.	/	/	/
COc1ccc(OCC(=O)Nc2ccc(O)c(-c3nc4ccccc4s3)c2)cc1	/	/	/	/	.	.	.	.	.
COc1ccc(-c2nnc3n2CCN(C(=O)C2CC2)C3)cc1	?	.	.	.	.	.	/	/	/
COc1ccc(-c2nnc([C@H]3CCN(Cc4ccc(F)c(F)c4)C3)o2)cc1	?	.	?	.	?	.	/	/	/
O=C(Nc1ccc(Cl)cc1)N1CCN(C(=O)c2nc3cccnc3n(Cc3ccccc3)c2=O)CC1	?	?	/	/	.	.[12.5 µM]	/	/	/
CCN1c2cc(C(=O)Nc3ccc(Br)cc3)ccc2C(=O)N2CCCC21 (stereo not given)	.	.	.	.	.	.[12.5 µM]	/	/	/
